The values below come from article PMC7862700, “An all-to-all approach to the identification of sequence-specific readers for epigenetic DNA modifications on cytosine”.

Common to all, as to assay: DAPPL (digital affinity profiling via proximity ligation, sequencing); 10 mM Tris-HCl pH 7.5, 50 mM NaCl, 1 mM DTT, 4% glycerol, room temperature, 30 min; GST-TFs on glutathione beads, 16-mer random dsDNA library, 0.1% formaldehyde crosslink after washing; high values mean tight binding
What all share (details): protein: recombinant; tags: N-terminal GST; dsDNA, one strand shown

Assay [1] deals with T1, ELK1 (Homo sapiens, UniProt P19419 1-428).
T1 sequence: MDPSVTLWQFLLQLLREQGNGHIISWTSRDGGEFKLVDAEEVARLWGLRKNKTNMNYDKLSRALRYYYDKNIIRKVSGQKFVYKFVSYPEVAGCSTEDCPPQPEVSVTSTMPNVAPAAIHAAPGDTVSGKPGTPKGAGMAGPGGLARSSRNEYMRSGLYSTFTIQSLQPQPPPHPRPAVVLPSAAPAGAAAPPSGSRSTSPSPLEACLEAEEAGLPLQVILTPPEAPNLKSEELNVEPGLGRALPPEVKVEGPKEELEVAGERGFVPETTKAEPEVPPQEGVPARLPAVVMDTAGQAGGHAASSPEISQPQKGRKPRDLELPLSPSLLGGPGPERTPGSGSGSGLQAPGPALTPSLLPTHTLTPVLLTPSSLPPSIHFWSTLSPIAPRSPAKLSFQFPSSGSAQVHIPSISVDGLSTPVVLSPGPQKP
The gist of the method:
(§1)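 A tag-only sample was pooled with DNA-barcoded human transcription factors that had been expressed in yeast as GST fusions and captured on glutathione beads. The pools were incubated for 30 min at room temperature with 200 nmole of a random double-stranded 16-mer DNA library in Tris/NaCl/DTT/glycerol buffer, then washed, crosslinked with 0.1% formaldehyde, proximity-ligated (BsaI/T4 ligase, 1 h, 37 °C), PCR-amplified and sequenced on an Illumina NextSeq500. Binding signal is each hexamer's read frequency for a factor divided by its frequency for the tag-only sample.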

The target of assay [2] is T2, GABPA (Homo sapiens, UniProt Q06546 1-454).
T2 sequence: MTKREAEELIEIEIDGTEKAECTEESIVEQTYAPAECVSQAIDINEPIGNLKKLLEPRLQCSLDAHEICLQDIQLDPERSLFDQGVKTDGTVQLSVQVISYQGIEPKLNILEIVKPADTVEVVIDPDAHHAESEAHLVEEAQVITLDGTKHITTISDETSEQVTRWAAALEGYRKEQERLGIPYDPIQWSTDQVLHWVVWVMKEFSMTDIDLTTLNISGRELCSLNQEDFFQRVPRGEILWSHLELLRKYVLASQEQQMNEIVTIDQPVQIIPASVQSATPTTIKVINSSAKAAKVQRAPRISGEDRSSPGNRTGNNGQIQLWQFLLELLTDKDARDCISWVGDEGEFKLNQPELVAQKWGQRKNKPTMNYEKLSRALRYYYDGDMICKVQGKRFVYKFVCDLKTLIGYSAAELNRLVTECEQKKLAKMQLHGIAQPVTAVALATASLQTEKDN
A digest of the protocol:
as §1

For assay [3], the target named is T3, ERG (Homo sapiens, UniProt P11308 1-479).
T3 sequence: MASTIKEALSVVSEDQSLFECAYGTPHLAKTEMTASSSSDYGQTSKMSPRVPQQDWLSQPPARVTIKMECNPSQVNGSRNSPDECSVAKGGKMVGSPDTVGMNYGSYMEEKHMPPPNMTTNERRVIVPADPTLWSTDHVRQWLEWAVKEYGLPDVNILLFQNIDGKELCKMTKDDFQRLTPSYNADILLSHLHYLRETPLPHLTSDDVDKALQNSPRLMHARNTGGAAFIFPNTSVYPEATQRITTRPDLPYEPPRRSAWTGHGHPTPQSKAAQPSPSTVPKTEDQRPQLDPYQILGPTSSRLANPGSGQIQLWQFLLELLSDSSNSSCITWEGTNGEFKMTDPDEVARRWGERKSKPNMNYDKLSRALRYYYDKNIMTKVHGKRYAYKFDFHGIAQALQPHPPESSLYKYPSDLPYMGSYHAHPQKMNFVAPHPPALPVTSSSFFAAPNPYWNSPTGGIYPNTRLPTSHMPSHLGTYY
A digest of the protocol:
as §1

In assay [4] the target is ELF1 (Homo sapiens, UniProt P32519 1-619). The gist of the method:
as §1

Assay [5] has as its target T4, EHF (Homo sapiens, UniProt Q9NZC4 1-300).
T4 sequence: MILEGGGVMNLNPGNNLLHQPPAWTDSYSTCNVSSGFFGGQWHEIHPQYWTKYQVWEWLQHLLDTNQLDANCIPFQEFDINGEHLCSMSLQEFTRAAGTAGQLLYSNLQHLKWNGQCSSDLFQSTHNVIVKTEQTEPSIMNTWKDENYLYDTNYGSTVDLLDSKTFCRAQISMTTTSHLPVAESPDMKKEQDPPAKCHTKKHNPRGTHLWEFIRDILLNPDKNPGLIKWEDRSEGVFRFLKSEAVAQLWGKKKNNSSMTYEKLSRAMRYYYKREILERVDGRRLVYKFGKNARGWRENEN
The gist of the method:
as §1

In assay [6] the target is SPIB (Homo sapiens, UniProt Q01892 1-262). The gist of the method: as §1
Sequence of SPIB (Q01892 whole entry): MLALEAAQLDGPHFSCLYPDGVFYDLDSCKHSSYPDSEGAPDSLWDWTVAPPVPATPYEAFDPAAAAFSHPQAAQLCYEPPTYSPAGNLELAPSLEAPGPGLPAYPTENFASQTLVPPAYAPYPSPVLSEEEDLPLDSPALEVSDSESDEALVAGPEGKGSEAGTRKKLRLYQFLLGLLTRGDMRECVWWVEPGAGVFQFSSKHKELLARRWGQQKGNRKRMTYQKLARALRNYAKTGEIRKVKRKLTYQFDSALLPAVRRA
Assay [7] concerns the target T5, ELK3 (Homo sapiens, UniProt P41970 1-407).
T5 sequence: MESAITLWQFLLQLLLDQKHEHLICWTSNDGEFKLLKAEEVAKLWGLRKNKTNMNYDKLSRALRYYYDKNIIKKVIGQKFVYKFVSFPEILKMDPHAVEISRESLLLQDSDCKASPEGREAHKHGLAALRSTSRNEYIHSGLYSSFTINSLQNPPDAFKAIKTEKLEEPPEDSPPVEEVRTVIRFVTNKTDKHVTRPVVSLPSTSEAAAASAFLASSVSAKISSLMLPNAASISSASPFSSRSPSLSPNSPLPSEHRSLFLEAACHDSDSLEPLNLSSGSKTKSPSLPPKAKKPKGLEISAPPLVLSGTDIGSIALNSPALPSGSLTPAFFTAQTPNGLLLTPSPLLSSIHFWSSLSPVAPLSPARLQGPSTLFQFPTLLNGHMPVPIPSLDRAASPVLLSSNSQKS
A digest of the protocol:
as §1

Assay [8] has as its target ETV5 (Homo sapiens, UniProt P41161 1-510). The gist of the method: as §1
In assay [9] the target is ELF4 (Homo sapiens, UniProt Q99607 1-663). The gist of the method: as §1
Sequence of ELF4 (Q99607 whole entry): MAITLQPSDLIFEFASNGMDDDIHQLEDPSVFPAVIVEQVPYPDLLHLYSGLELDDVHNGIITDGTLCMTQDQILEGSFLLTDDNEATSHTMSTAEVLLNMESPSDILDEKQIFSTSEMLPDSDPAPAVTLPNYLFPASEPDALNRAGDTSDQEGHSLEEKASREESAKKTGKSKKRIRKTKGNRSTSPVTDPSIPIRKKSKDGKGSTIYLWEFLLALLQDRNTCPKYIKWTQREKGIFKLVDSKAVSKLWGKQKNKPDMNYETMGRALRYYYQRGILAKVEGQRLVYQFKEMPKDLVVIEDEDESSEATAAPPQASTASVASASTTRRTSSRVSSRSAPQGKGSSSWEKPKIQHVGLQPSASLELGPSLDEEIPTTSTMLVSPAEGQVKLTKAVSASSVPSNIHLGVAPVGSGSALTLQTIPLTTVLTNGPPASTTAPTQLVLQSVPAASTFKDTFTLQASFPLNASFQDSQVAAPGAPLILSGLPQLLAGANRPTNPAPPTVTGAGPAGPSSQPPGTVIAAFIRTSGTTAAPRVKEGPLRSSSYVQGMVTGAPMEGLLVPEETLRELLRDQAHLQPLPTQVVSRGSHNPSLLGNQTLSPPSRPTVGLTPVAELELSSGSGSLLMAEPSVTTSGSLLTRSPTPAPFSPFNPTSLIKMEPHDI

Sequence of ELF1 (P32519 whole entry): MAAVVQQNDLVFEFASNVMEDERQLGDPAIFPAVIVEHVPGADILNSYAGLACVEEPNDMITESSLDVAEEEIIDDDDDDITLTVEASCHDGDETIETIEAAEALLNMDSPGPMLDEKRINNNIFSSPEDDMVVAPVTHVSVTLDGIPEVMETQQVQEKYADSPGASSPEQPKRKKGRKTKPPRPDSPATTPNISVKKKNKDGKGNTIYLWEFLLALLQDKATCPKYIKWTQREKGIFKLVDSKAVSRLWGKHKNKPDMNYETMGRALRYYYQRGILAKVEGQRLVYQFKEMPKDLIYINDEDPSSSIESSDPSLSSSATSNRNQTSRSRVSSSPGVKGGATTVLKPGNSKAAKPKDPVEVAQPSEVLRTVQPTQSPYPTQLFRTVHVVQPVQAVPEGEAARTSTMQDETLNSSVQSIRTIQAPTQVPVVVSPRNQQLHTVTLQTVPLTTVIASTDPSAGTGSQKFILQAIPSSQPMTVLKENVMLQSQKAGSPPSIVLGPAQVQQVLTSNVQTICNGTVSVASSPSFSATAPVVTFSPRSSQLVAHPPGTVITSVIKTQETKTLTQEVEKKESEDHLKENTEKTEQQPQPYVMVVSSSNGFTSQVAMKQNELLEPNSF
Sequence of ETV5 (P41161 whole entry): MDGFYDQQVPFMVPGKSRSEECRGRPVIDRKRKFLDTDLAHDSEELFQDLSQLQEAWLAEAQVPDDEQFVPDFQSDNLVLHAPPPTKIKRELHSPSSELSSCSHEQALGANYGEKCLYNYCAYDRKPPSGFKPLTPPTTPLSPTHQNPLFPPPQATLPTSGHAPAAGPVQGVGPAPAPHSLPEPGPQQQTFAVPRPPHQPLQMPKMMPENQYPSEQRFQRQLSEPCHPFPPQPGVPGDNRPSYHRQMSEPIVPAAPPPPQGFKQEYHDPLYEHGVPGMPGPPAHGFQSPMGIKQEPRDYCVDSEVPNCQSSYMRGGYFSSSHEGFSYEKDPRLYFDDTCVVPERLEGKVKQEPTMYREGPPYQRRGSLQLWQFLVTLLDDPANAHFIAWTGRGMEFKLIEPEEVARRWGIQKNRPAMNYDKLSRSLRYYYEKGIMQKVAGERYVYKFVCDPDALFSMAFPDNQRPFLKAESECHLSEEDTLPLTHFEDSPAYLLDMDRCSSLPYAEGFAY

Turning to GGACTT, the binding signal is 1.24 fold enrichment (6-mer frequency, TF over GST control) in assay [1]; 1.16 fold enrichment (6-mer frequency, TF over GST control) in assay [2]; 1.17 fold enrichment (6-mer frequency, TF over GST control) in assay [3]; 1.16 fold enrichment (6-mer frequency, TF over GST control) in assay [4]; 1.11 fold enrichment (6-mer frequency, TF over GST control) in assay [5]; 1.11 fold enrichment (6-mer frequency, TF over GST control) in assay [6]. Also, the binding signal was 1.11 fold enrichment (6-mer frequency, TF over GST control) in [7]; 1.15 fold enrichment (6-mer frequency, TF over GST control) in assay [8]; 1.09 fold enrichment (6-mer frequency, TF over GST control) in [9].
